The results in this text go back to ChEMBL document CHEMBL5606460, “ASAP - DENV-2 NS2B-NS3 protease fluorescence single point” (2024).

This test deals with Genome polyprotein (dengue virus type 2) (UniProt P29990).
[1] abbreviates: Thailand/16681/1984, Concentration 25.0 uM, Number of replicates 1.0.

Molecules are shown by their SMILES. About 110 (5.5%) of roughly 2,000 compounds showed an effect of 50% or more. The full list was thinned out, with strong results kept by preference.

The inhibition is the relative decrease from the control value, in per cent. `Cc1cc(CO)c2cccc(CC(=O)Nc3cccc(C(N)=O)c3)c2n1`: the inhibition was determined as 71.5% (Thailand/16681/1984, Concentration 49.95 uM, Number of replicates 2.0, Standard deviation 0.3351031861891448 %) and 94.2% (Thailand/16681/1984, Concentration 99.9 uM, Number of replicates 2.0, Standard deviation 0.3101738310571331 %). Turning to `Cc1cc(CO)c2cccc(CC(=O)Nc3nonc3C(N)=O)c2n1`, the inhibition reads like this: (Thailand/16681/1984, Concentration 49.95 uM, Number of replicates 2.0, Standard deviation 0.10454576349345478 %) 97.1%; (Thailand/16681/1984, Concentration 99.9 uM, Number of replicates 2.0, Standard deviation 0.006921524049853062 %) 99%. As to `Cc1cc(CO)c2cccc(Cc3cccc(C(=O)Nc4nonc4C(N)=O)c3)c2n1`, the inhibition runs as follows: (Thailand/16681/1984, Concentration 49.95 uM, Number of replicates 2.0, Standard deviation 1.9942580477177279 %) 23.4%; (Thailand/16681/1984, Concentration 99.9 uM, Number of replicates 2.0, Standard deviation 1.5142007227316114 %) 73%.

For `Cc1cc(CO)c2cccc(Cc3ccccc3C(=O)Nc3nonc3C(N)=O)c2n1`, the inhibition (Thailand/16681/1984, Concentration 49.95 uM, Number of replicates 2.0, Standard deviation 0.20481615067396447 %) amounted to 9.42% and the inhibition (Thailand/16681/1984, Concentration 99.9 uM, Number of replicates 2.0, Standard deviation 0.252245853764608 %) is 28.4%. For `Cc1cc(CO)c2cccc(Cc3ccccc3C(=O)Nc3cccc(C(N)=O)c3)c2n1`, the inhibition was found to be 4.23% (Thailand/16681/1984, Concentration 49.95 uM, Number of replicates 2.0, Standard deviation 0.1803817681308647 %) and 9.06% (Thailand/16681/1984, Concentration 99.9 uM, Number of replicates 2.0, Standard deviation 0.18828716821235608 %).

Regarding `Cc1cc(CO)c2cccc(Nc3nonc3C(N)=O)c2n1`, the inhibition is, setting by setting: (Thailand/16681/1984, Concentration 49.95 uM, Number of replicates 2.0, Standard deviation 1.5271718368293243 %) 11%; (Thailand/16681/1984, Concentration 99.9 uM, Number of replicates 2.0, Standard deviation 3.697399383401008 %) 23.8%. As to `Cc1cc(CO)c2cccc(Cc3cccc(C(=O)Nc4cccc(C(N)=O)c4)c3)c2n1`, the inhibition by setting is: (Thailand/16681/1984, Concentration 49.95 uM, Number of replicates 2.0, Standard deviation 0.8487279472032775 %) 0.063%; (Thailand/16681/1984, Concentration 99.9 uM, Number of replicates 2.0, Standard deviation 0.25943340872226184 %) 4.4%. Take `Cc1cc(CO)c2cccc(Cc3ccccc3NC(=O)Cc3cccc(CN)c3)c2n1`: the inhibition is, setting by setting: (Thailand/16681/1984, Concentration 49.95 uM, Number of replicates 2.0, Standard deviation 1.4858035354408357 %) -0.82%; (Thailand/16681/1984, Concentration 99.9 uM, Number of replicates 2.0, Standard deviation 1.2081673980721888 %) 5.26%. Consider `Cc1cc(CO)c2cccc(Cc3cccc(C(=O)Nc4cc(O)[nH]n4)c3)c2n1`, for which the inhibition (Thailand/16681/1984, Concentration 49.95 uM, Number of replicates 2.0, Standard deviation 1.1139101860624252 %) stood at 16.1% and the inhibition (Thailand/16681/1984, Concentration 99.9 uM, Number of replicates 2.0, Standard deviation 0.5605490390974336 %) is 35%.

Consider `O=Cc1ccc(N2CCC(C(=O)NCc3ccc(C(F)(F)F)nc3)CC2)cc1`, for which the inhibition under setting [1] worked out at 14.9%. On to `CC(C)(CO)NC(=O)c1cc(Cl)cc(OCc2ccccn2)c1`, for which the inhibition (Thailand/16681/1984, Concentration 49.5 uM, Number of replicates 2.0, Standard deviation 3.9117339361958243 %) is -3.57%; the inhibition (Thailand/16681/1984, Concentration 99.01 uM, Number of replicates 2.0, Standard deviation 3.9139588683287148 %) is -3.56%; the inhibition (Thailand/16681/1984, Concentration 198.0 uM, Number of replicates 2.0, Standard deviation 3.978479645326132 %) was -2.33%. In the case of `O=Cc1ccc(N2CCC(C(=O)N3CCS[C@H]3c3ccc([N+](=O)[O-])cc3)CC2)cc1`, the inhibition under setting [1] stood at 10.8%. Turning to `CNC(=O)c1cc(Cl)ccc1NS(=O)(=O)c1ccc(Cn2cncn2)cc1`, the inhibition runs as follows: (Thailand/16681/1984, Concentration 49.5 uM, Number of replicates 2.0, Standard deviation 0.7766096317793165 %) -1.89%; (Thailand/16681/1984, Concentration 99.01 uM, Number of replicates 2.0, Standard deviation 1.2995063622910579 %) -0.333%; (Thailand/16681/1984, Concentration 198.0 uM, Number of replicates 2.0, Standard deviation 1.6197418261994996 %) 2.7%. As to `CS(=O)(=O)N1CCC(NC(=O)C2CCN(c3ccc(C=O)cc3)CC2)CC1`, the inhibition under setting [1] stood at 12%.

For the compound `O=Cc1ccc(N2CCC(C(=O)Nc3ncnc(Cl)c3Cl)CC2)cc1`, the inhibition under setting [1] stood at 10.5%. On the same count and under the same terms, then `C=CCN(Cc1cccc(OC)c1)C(=O)C1CCN(c2ccc(C=O)cc2)CC1`, with 13.3%; and `Cc1ccc(NC(=O)C2CCN(c3ccc(C=O)cc3)CC2)cc1I`, with 9.87%. Take `Cc1cc(CO)c2cccc(Cc3ccccc3NC(=O)Cc3nnc(C)[nH]3)c2n1`: the inhibition (Thailand/16681/1984, Concentration 49.95 uM, Number of replicates 2.0, Standard deviation 1.0489246346930539 %) turned out to be 2.09% and the inhibition (Thailand/16681/1984, Concentration 99.9 uM, Number of replicates 2.0, Standard deviation 0.8121374020252716 %) turned out to be 10.7%. Turning to `O=Cc1ccc(N2CCC(C(=O)NCc3ccc(-c4ccccn4)cc3)CC2)cc1`, the inhibition under setting [1] stood at 6.55%. As to `CC(=O)N[C@@H](CCCCN)C(=O)Nc1ccccc1Cc1cccc2c(CO)cc(C)nc12`, the inhibition (Thailand/16681/1984, Concentration 49.95 uM, Number of replicates 2.0, Standard deviation 0.842601818478522 %) is -5.54% and the inhibition (Thailand/16681/1984, Concentration 99.9 uM, Number of replicates 2.0, Standard deviation 0.16339684106206548 %) is 1.8%. As for `CC(=O)N[C@@H](CCCN)C(=O)Nc1ccccc1Cc1cccc2c(CO)cc(C)nc12`, the inhibition is -4.07% (Thailand/16681/1984, Concentration 49.95 uM, Number of replicates 2.0, Standard deviation 1.2344771467866291 %) and 4.36% (Thailand/16681/1984, Concentration 99.9 uM, Number of replicates 2.0, Standard deviation 0.6037374205287288 %).

Consider `CC(=O)N[C@@H](CCCN)C(=O)Nc1cccc2c(CO)cc(C)nc12`, for which the inhibition (Thailand/16681/1984, Concentration 99.9 uM, Number of replicates 2.0, Standard deviation 2.7664513641226787 %) was 9.57%. On to `CC(=O)N[C@@H](CCCCN)C(=O)Nc1cccc2c(CO)cc(C)nc12`, for which the inhibition (Thailand/16681/1984, Concentration 49.95 uM, Number of replicates 2.0, Standard deviation 0.7189645441339965 %) was 35.5% and the inhibition (Thailand/16681/1984, Concentration 99.9 uM, Number of replicates 2.0, Standard deviation 0.1513618084697797 %) is 97.4%. `CC(=O)N[C@@H](Cc1ccc(CN)cc1)C(=O)Nc1cccc2c(CO)cc(C)nc12`: the inhibition runs as follows: (Thailand/16681/1984, Concentration 49.95 uM, Number of replicates 2.0, Standard deviation 0.08390662036506401 %) 24.9%; (Thailand/16681/1984, Concentration 99.9 uM, Number of replicates 2.0, Standard deviation 0.3339864632910001 %) 96.3%. In the case of `CC(=O)N[C@@H](Cc1ccc(O)cc1)C(=O)Nc1cccc2c(CO)cc(C)nc12`, the inhibition by setting is: (Thailand/16681/1984, Concentration 49.95 uM, Number of replicates 2.0, Standard deviation 2.4752459751189644 %) -9.17%; (Thailand/16681/1984, Concentration 99.9 uM, Number of replicates 2.0, Standard deviation 3.123465853915667 %) -9.54%.
